# From PubChem BioAssay (NCI)
# Several values for one entry are separate records, joined by “and”; a condition that tells them apart may be missing. Identical values can stand only once. Compounds without any hit were thinned out: in the full panel of roughly 83,000, 20% have a hit.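 Treatment: one concentration, 48 hours, 96-well format. Scoring: percent growth, with anything below 10 considered active.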 Activity calls are given as the source filed them.
# System: OVCAR-5 ovarian
# Experiment: NCI-60 one-dose screen, 48 h (100 = growth as untreated, 0 = no growth, -100 = all killed)
# Conditions: 10 µM unless noted
row,Compound,growth
1,O=C(/C=C/Nc1ccc(S(=O)(=O)Nc2ncccn2)cc1)c1ccc(N=Cc2c(O)[nH]c3ccccc23)cc1,115% (inactive)
2,CCCCCN1C(=O)/C(=c2\sc3n(c2=O)C2C(NN=3)N(CC)C(=O)N2CC)c2cccc(C)c21 (stereo unspecified),72.4% (inactive)
3,C#C[C@]1(O)CC[C@H]2[C@@H]3CC=C4c5sc(Nc6ncccc6C)nc5CC[C@]4(C)[C@H]3CC[C@@]21C,26% (inactive)
4,O=C1CSC(c2cn(-c3ccccc3)nc2-c2ccc(Cl)cc2)N1c1ccccc1 (stereo unspecified),112% (inactive)
5,CC(=O)Nc1ccccc1-c1nc2ccccc2s1,102% (inactive)
6,O=C(/C=C/c1cccc(Br)c1)c1cccc(OCCCCOc2cccc(C(=O)/C=C/c3cccc(Br)c3)c2)c1,104% (inactive)
7,C/C(=C(\c1ccc(O)cc1)c1ccc(OCCN2CCCCCC2)cc1)c1ccc(Cl)cc1,-56.3% (active)
8,Clc1ccc(CSc2nnc(-c3ccc(Cl)cc3)n2-c2ccccc2)cc1,104% (inactive)
9,O=C(CCCCCCNC(=O)C(O)(O)C(F)(F)F)Nc1nc2ccccc2s1,1.89% (active)
10,CC(C)NC(=O)c1cc(-c2ccc(NC(=O)Nc3ccc(F)c(C(F)(F)F)c3)cc2)nc2cccnc12,113% (inactive)
11,COc1ccc(-c2cnc(NC(=O)CCCCCCNC(=O)C(O)(O)C(F)(F)F)s2)cc1,4.6% (active)
12,C/C=C/CC(C)C(O)[C@H](NC(=O)[C@@H]1CCCN1C(=O)[C@](C)(CC)NC(=O)CCCCCCCCC)C(=O)N[C@@](C)(CC)C(=O)N[C@@H](CCC(N)=O)C(=O)N[C@H](CCC(N)=O)C(=O)NC(C)(C)C(=O)NC(C)(C)C(=O)N[C@@H](CCC(N)=O)C(=O)N[C@H](CC(C)C)C(=O)N[C@H](CO)CC(C)C (stereo partly specified),71% (inactive) and -92% (active)
13,CC1CC(=O)C2=C(C1)Nc1ccc(Br)cc1CC2c1c[nH]c2ccc(Br)cc12 (stereo unspecified),82% (inactive)
14,CC(C)(C)Nc1nc2c(OCCc3ccccc3)cccn2c1-c1cccc(Oc2ccccc2)c1,17.7% (inactive)
15,CCCC/C(=C\c1ccc(O)c(O)c1)C(=O)NC(Cc1ccccc1)C(=O)C(=O)NCCc1ccc(OC)cc1 (stereo unspecified),99.3% (inactive)
16,COC(=O)c1cccc(NC2=C(Cl)C(=O)c3nc(C)ccc3C2=O)c1,99.8% (inactive)

row,Compound,growth
1,NC1CC2(CCN(c3cnc(C(=O)Nc4cc(F)cc5cccnc45)cn3)CC2)C1,85.9% (inactive)
2,COC(=O)c1ccc(NC2=C(Cl)C(=O)c3nc(C)ccc3C2=O)cc1,105% (inactive)
3,CC(Nc1c(C#N)cnc2ccc(-c3cncc(-c4n[nH]c(=O)o4)c3)cc12)c1ccccc1 (stereo unspecified),26% (inactive)
4,CC(=O)OC[C@]12CC[C@@H](C(=O)/C=C/c3cccnc3)[C@@H]1[C@H]1CC[C@@H]3[C@@]4(C)CC[C@H](OC(C)=O)C(C)(C)[C@@H]4CC[C@@]3(C)[C@]1(C)CC2,15.1% (inactive)
5,CC(O)c1cccc(/C(N)=N/C(N)=N/c2nc3ccccc3s2)c1 (stereo unspecified),100% (inactive)
6,CC(C)=CCC[C@](C)(O)[C@H]1CC[C@]2(C)[C@@H]1CC[C@@H]1[C@@]3(C)CC[C@H](N)C(C)(C)[C@@H]3CC[C@]12C,108% (inactive)
7,Cc1ccc2c(n1)C(=O)C(Cl)=C(Nc1cccc(C)c1C)C2=O,-29% (active)
8,C[C@]12CC[C@H]3[C@@H](CC=C4C[C@@H](O)CC[C@@]43C)[C@@H]1CC[C@@H]2[C@](C)(O)CCc1cccnc1,113% (inactive)
9,CN1CCN(c2ccc(Nc3nc(NCCCNS(=O)(=O)c4ccc(C(F)(F)F)cc4)c4sccc4n3)cc2)CC1,-3% (active)
10,Cc1ccc2c(n1)C(=O)C(Cl)=C(Nc1cccc(C(F)(F)F)c1)C2=O,119% (inactive)
11,O=C(CN1CCN(c2cc(=O)[nH]c3ccc(F)cc23)CC1)N(c1ccccc1)c1ccccc1,102% (inactive)
12,Cc1[nH]c(C(=O)Nc2ccc(C(N)=O)cc2N2CCOC(C)C2)c(Cl)c1Cl (stereo unspecified),98.1% (inactive)
13,CC1(C)CC[C@]2(C(=O)O)CC[C@]3(C)C(=CC[C@@H]4[C@@]5(C)CC[C@H](NOCCCN)C(C)(C)[C@@H]5CC[C@]43C)[C@@H]2C1,100% (inactive)
14,Cc1ccc2c(n1)C(=O)C(Cl)=C(Nc1ccc(C#N)cc1)C2=O,106% (inactive)
15,CC(=O)Nc1nc(C)c(-c2csc(Nc3ccccc3)n2)s1,41.9% (inactive)
